# M1 ag parental: counter-screen for M1 agonists: effect in parental CHO-K1 cells; 0.48% of 360,000 active; AID 602248; Fluo-8 calcium fluorescence; scaled to maximal ATP response, vehicle zero; activation, % at 3 µM; in the data active = activation above about 15%;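 also: untransfected CHO-K1 host cells lacking M1 receptor as counterscreen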
# M1 antag: blocks human M1 muscarinic receptor. CHO-K1 hM1, Fluo-8 calcium fluorescence, ACh EC80 antagonist. inhibition, % at 3 µM. 1.3% of 360,000 active. AID 588852;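 active = percent inhibition above its own plate's cutoff, namely the mean of that plate's compound wells plus 3 SD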;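 also: peak over basal fluorescence ratio during 140 s after agonist addition; 0% = ACh EC80 plus DMSO and 100% = DMSO alone without agonist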
# Target sequence (P11229 whole entry, looked up): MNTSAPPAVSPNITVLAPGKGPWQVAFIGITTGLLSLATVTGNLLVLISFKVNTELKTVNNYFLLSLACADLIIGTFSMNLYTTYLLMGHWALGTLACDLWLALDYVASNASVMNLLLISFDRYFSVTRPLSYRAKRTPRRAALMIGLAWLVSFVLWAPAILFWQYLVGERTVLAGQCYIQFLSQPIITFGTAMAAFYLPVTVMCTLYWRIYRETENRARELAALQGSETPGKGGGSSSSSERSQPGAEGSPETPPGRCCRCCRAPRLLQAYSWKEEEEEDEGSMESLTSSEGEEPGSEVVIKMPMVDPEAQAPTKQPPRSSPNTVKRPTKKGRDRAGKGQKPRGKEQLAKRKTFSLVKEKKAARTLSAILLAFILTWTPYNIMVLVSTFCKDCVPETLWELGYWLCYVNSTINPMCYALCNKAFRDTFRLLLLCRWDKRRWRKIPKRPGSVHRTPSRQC
# CHRM1 agonist: agonists of human M1 muscarinic receptor; activation, % at 3 µM; P11229; 0.33% of 360,000 active; CHO-K1 hM1, Fluo-8 calcium fluorescence, agonist mode; 0% DMSO, 100% acetylcholine EC100;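 active = activation above the run's mean compound activation plus 3 SD, cut at about 16% in these data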;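 also: peak over basal fluorescence ratio within a 140 s kinetic read after compound addition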
# M1 PAM parental: nonselective activator or artifact in parental CHO-K1 calcium assay; ATP EC20, Fluo-8 calcium fluorescence; 0% at ATP EC20, 100% at ATP max; AID 602247; activation, % at 3 µM; 0.02% of 360,000 active;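 active = activation above the run cutoff, the mean activation of all test compounds plus 3 SD, cut at about 40% in these data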;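 also: peak over basal fluorescence ratio in a 140 s read after ATP addition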
# CHRM1 PAM: positive allosteric modulators of human M1 muscarinic receptor | P11229 | CHO-K1 hM1, Fluo-8 calcium fluorescence, ACh EC20; 0% = ACh EC20, 100% = maximal ACh | activation, % at 3 µM | 0.088% of 360,000 active; in the data active = activation above about 19%, passing the limit was not always enough
# CHO-K1 Ca antag: M1 antagonist counterscreen hit in parental CHO-K1 cells | ATP-induced calcium, Fluo-8 fluorescence | inhibition, % at 3 µM | 0.6% of 360,000 active | AID 602250;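 active = inhibition above a per-plate cutoff, the plate's mean sample inhibition plus 3 SD, cut at about 24% in these data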;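 also: 0% = DMSO plus EC80 ATP and 100% = DMSO alone without ATP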
# Starred values were filed as active, the others as inactive; . = no result shown. A selection: hits, their analogues and other compounds. The true share with any hit is near 2.4%.
SMILES,M1 ag parental,M1 antag,CHRM1 agonist,M1 PAM parental,CHRM1 PAM,CHO-K1 Ca antag
COc1ccc(C(=O)COC(=O)CCN2C(=O)C3C4CCC(C4)C3C2=O)cc1 (centres undefined),0.3,5.5,-4.3,-17.0,-6.7,24.3*
CCN(CC(=O)Nc1ccc(NC(C)=O)cc1)C(=O)c1c(C)nn(-c2ccc(F)cc2)c1Cl,4.4,29.7,-2.7,-9.7,-11.8,-7.1
O=[N+]([O-])c1cccc(/C(=N/N=C/c2ccccc2Br)C23CN4CN(CN(C4)C2)C3)c1,0.1,43.2*,-3.9,16.3,-9.6,-15.7
COc1ccc(C(=O)NCC(=O)N2CCN(c3ccccc3)CC2)cc1,0.8,-15.4,0.2,11.0,11.8,-17.4
CCOC(=O)c1c(NC(=O)COc2ccc3ccc(=O)oc3c2)sc(C(=O)N(C)C)c1C,0.7,-7.1,-3.4,15.2,7.5,-5.4
CCOC(=O)c1c(C)n(C)c2cc(-c3cccc(C(F)(F)F)c3)c(O)cc12,-0.7,12.6,-2.6,-14.2,-7.2,26.7*
N#CC1=C(N)NC(SCc2ccc(Br)cc2)=C(C#N)C12CCCCC2,8.5,13.1,-0.1,4.6,-4.3,23.7*
CC(C)C[C@H]1CN(CCCC[C@H]2CNC(=O)C(=O)N2CCC2CCCCC2)C(=O)C(=O)N1CC1CCCCC1,0.6,.,.,4.6,.,-3.7
Cc1c(C(=O)OCC(=O)N(C)Cc2ccccc2)oc2ccccc12,1.1,-0.5,-8.4,-8.4,0.5,5.3
Cc1ccc(CN(C)C(=O)c2ccccc2NC(=O)c2ccccc2)o1,0.0,-13.0,3.4,-18.9,20.6,6.7
O=[N+]([O-])c1ccccc1/C=N\N1CCN(c2ccccc2)CC1,27.8*,-0.3,-7.0,7.0,-11.7,1.4
Cc1ccccc1-n1c(C)n[nH]c1=S,0.0,-12.3,-6.7,6.8,1.6,8.9
CC1(CNC(=O)C(=O)NCC2(C)CO2)CO1 (centres undefined),0.6,-16.1,-2.3,10.2,9.8,-9.7
COc1ccc(C(=O)NCc2cccs2)cc1S(=O)(=O)N1CCOCC1,0.6,-3.9,-4.2,-0.6,5.7,-5.9
O=C(NCCc1ccccn1)c1nc(Cn2cc(Br)cn2)no1,-0.1,-16.0,-0.9,-0.2,21.7,0.8
Nc1nonc1-n1nnc(C(=O)N/N=C/c2cccnc2)c1CSc1ccccc1,6.7,-4.1,-0.1,-3.4,-7.7,5.6
Cc1ccc(C(=O)NNC(=O)c2ccc(NC(=O)C(C)(C)C)cc2)cc1,15.2*,-7.4,7.8,2.4,9.4,4.2
COc1ccc(OC)c(C2(O)CSC(=Nc3cccnc3)N2Cc2ccco2)c1 (centres undefined),1.9,1.1,-1.8,6.9,1.7,-6.3
COCCNC(=O)c1ccc(N2CC3CC(C2)c2cccc(=O)n2C3)c(NC(=O)c2cc(OC)cc(OC)c2)c1 (centres undefined),-0.5,-16.6,0.2,21.6,16.2,-21.2
CCN=C(NCC)SC1CC(=O)N(c2ccc(F)cc2)C1=O (centres undefined),5.7,34.9*,-0.3,5.0,-18.0,13.8
O=C(CC[C@H]1O[C@@H](n2cnc3c(NC(=O)c4ccccc4)ncnc32)[C@H](O)[C@@H]1O)NCc1ccco1,2.4,-10.6,2.7,5.3,-0.7,2.0
CN1CCN(c2ccc(C(F)(F)F)cc2NC(=O)Nc2ccccc2)CC1,21.0*,6.4,-1.1,6.3,0.3,17.1
CCC(=O)NCCc1nc2cc(NC(=O)c3ccc(F)cc3)ccc2n1C,1.0,-15.9,-3.8,17.0,10.5,-12.6
CC(NC(=O)c1ccncc1)C(c1cccs1)N1CCOCC1 (centres undefined),1.1,-10.7,4.7,20.8,10.1,-17.9
CCc1nn(CC(=O)NCCCN2CCc3ccccc3C2)c(=O)c2cc3sccc3n12,0.3,43.7*,-13.5,14.0,-33.0,-10.3
Cc1ccc(N(c2ncnc(N)c2[N+](=O)[O-])C2CCCCC2)cc1,0.4,49.3*,-6.9,-2.7,-22.4,-8.2
Cc1c(OC(C)C(=O)NCc2cccnc2)ccc2c3c(c(=O)oc12)CCCC3 (centres undefined),3.6,-5.6,-1.4,-5.4,1.4,57.6*
O=C(CSc1nnc2n1CCCN2)c1ccc(Cl)cc1,0.3,0.6,-6.3,18.9,4.2,-1.0
Cc1ccc(NC(=O)C2CCN(S(=O)(=O)c3cc([N+](=O)[O-])ccc3Cl)CC2)nc1,14.5,41.6*,-1.5,-14.6,-19.4,16.5
